Reference: PubChem BioAssay AID588499 (NMMLSC, 2011)
In all, about 360,000 compounds went through this assay and about 610 (0.17%) were called active. About 2% were inconclusive and are not listed. Cut-off read from the data, not from the text of the source: active = inhibition above about 30%; inconclusive = no clear call, values can overlap the other calls; inactive = below that. The entries come from a sample that favours actives as a whole.

These compounds were tested on Botulinum neurotoxin type A light chain protease (Clostridium botulinum A str. ATCC 3502) (assay: blockers of BoNT/A LC substrate cleavage – biochemical, flow cytometry, MLPCN library, primary screen (AID 588499; note: plate controls were buffer without enzyme for full effect and enzyme alone for no effect)). Settings: multiplex microsphere protease substrate cleavage, at 10 µM, stronger effect = higher value.
For `COC1=NC2=NCCN2C(OC)=N1`, the inhibition was -0.5% (inactive). For `O=c1c2[nH]c3ccc(Cl)cc3c2ncn1Cc1ccccn1`, the inhibition was 1% (inactive). In the case of `COC(=O)c1ccc2nc(-c3ccc(C)cc3)c(Cc3ccc(OC)cc3C)n2c1`, the inhibition is reported as 0.7% (inactive). With `CCN1/C(=C\c2ccc3ccccc3[n+]2CC)Sc2cc(C)ccc21` the inhibition was 71.1% (active). With `CCOCCCNC(=O)c1cn(CC(C)C)c(=O)c2c1c1ccccc1n2C` the inhibition was 2.4% (inactive). In the case of `CCN(CC)C(=O)C(C)N1c2cccc3cccc(c23)S1(=O)=O` (stereo unspecified), the inhibition is reported as 0.5% (inactive). For `COC(=O)c1ccc(CN2CCCC(C(=O)Nc3cccc(-n4cnnn4)c3)C2)cc1` (stereo unspecified), the inhibition was -3.3% (inactive). With `CC1(C(=O)NS(=O)(=O)c2ccc(Cl)cc2)CCN1C(=O)CC1CCCC1` (stereo unspecified) the inhibition was -0.4% (inactive). With `Cc1onc(-c2ccccc2Cl)c1C(=O)NCCn1ccc2ccccc21` the inhibition was 81.2% (active). In the case of `CCCCN1C(=O)C(CC(=O)NCc2cccs2)CC(C(=O)N2CCCCCC2)=C1C` (stereo unspecified), the inhibition is reported as 0% (inactive). In the case of `Nc1ncnc2c1cnn2C1CC(O)C(CO)O1` (stereo unspecified), the inhibition is reported as 0.6% (inactive). `Nc1nc2c(ncn2[C@@H]2O[C@H](CNCc3ccc(OCCCN4CCOCC4)cc3)[C@@H](O)[C@H]2O)c(=O)[nH]1` was tested, and the inhibition was -0.1% (inactive). With `CCSc1nc2sc3c(c2c(=O)n1-c1ccc(C)cc1)CCN(C)C3` the inhibition was 9.9% (inactive). For `Nc1nonc1-n1nnc(C(=O)N/N=C/c2cc(Br)ccc2O)c1CSC1=NCCS1`, the inhibition was 0.6% (inactive). In the case of `Cc1ccc(C(=O)NCC(=O)OCC(=O)Nc2cccc(S(=O)(=O)N3CCCC3)c2)cc1C`, the inhibition is reported as -0.4% (inactive). In the case of `COC(=O)c1c(NC(=O)COC(=O)[C@@H](NS(=O)(=O)c2ccccc2)C(C)C)sc2c1CCC2`, the inhibition is reported as -0.3% (inactive). For `COc1ccc(CCNC2=C(Cl)C(=O)N(Cc3ccccc3)C2=O)cc1OC`, the inhibition was -0.2% (inactive). With `CCOc1ccccc1NC(=O)C1CCCN(C(=O)Nc2ccccc2)C1` (stereo unspecified) the inhibition was 0% (inactive). In the case of `COc1cc(C(=O)NCc2cc3cc(Cl)ccc3n2C)cc(OC)c1OC`, the inhibition is reported as 0.3% (inactive). In the case of `C=C1C(=O)[C@]23C[C@H]1CCC2[C@@]1(C)C(C[C@@H]3O)[C@](C)(C(=O)O)CC[C@@H]1O` (stereo partly specified), the inhibition is reported as 0.1% (inactive). `COC(=O)c1ccc(CNC(=O)c2ccc(S(=O)(=O)N3CCCCCC3)cc2)cc1` was tested, and the inhibition was 0.1% (inactive). `COc1ccc(C2CC(c3cccs3)=NN2C(=O)CSc2nncs2)cc1OC` (stereo unspecified) was tested, and the inhibition was 0.2% (inactive). For `O=C(O)C(c1ccccc1)N1C(=O)/C(=C\c2ccc(-c3cccc(Cl)c3)o2)SC1=S` (stereo unspecified), the inhibition was 39.3% (active). With `Oc1cccc(CCc2ccccn2)c1` the inhibition was -0.4% (inactive). `O=[N+]([O-])c1ccc(NS(=O)(=O)c2ccccc2)c(Cl)c1` was tested, and the inhibition was -0.4% (inactive). With `CCc1nc2c(OCCOc3ccccc3)cccn2c1N(C)C(=O)c1ccccc1F` the inhibition was -0.2% (inactive). For `COC(=O)c1ccc2nc(-c3ccc(OC)c(OC)c3)c(Cc3ccccc3)n2c1`, the inhibition was 3% (inactive). In the case of `COc1cc2ccc(C(C)=O)c(O)c2cc1OC`, the inhibition is reported as 0% (inactive). For `CC1(C)c2[nH]c3ccccc3c2C[C@H]2C(=O)N(N)CC(=O)N21`, the inhibition was -1.4% (inactive). In the case of `CCOc1ccc2ccccc2c1/C=N/NC(=O)c1c(C)cc(C)[nH]c1=O`, the inhibition is reported as 0.8% (inactive). For `COc1ccc(NC(=O)c2sc(=O)n(Cc3ccc(S(=O)(=O)N(C)C)cc3)c2C)cc1`, the inhibition was -0.2% (inactive). `Fc1cccc(Cc2c(-c3cccc(Cl)c3)nc3ccc(Br)cn23)c1` was tested, and the inhibition was 9.7% (inactive). `COCCNC(=S)N/N=C/c1c(C)[nH]c2ccccc12` was tested, and the inhibition was 42.9% (active). In the case of `CCCCOCCCNC(=O)C[C@@H]1C[C@@]2(C(=O)OC)CCCCC=C2N(CCC2=CCCCC2)C1=O`, the inhibition is reported as -0.3% (inactive). In the case of `CCCOc1cccc(C(=O)Nc2ccccc2C(=O)N2CCN(C)CC2)c1`, the inhibition is reported as -2.3% (inactive). In the case of `CCOc1ccc(NC(=S)N2CCCCCC2)cc1`, the inhibition is reported as 0% (inactive). `COc1cccc(C=CC(=O)C=CC=Cc2ccccc2)c1` was tested, and the inhibition was 0.9% (inactive). For `c1csc(-c2nnc(COc3ccc4c(c3)OCO4)o2)c1`, the inhibition was -0.4% (inactive). For `CCCCN(C(=O)COc1ccc(NC(C)=O)cc1)C1CCS(=O)(=O)C1` (stereo unspecified), the inhibition was 1.1% (inactive). With `Cc1ccc(C)c2[nH]c(=O)c(CCNC(=O)c3cccs3)cc12` the inhibition was -0.5% (inactive). For `O=C1CSC(c2cccc(F)c2)N1c1ccccc1F` (stereo unspecified), the inhibition was -0.9% (inactive). In the case of `N#Cc1ccc(N2Cc3ccccc3/C2=N/C(=O)Nc2ccc(Cl)cc2)cc1`, the inhibition is reported as -0.1% (inactive). With `CCN(C(=O)Cc1c(C(=O)O)n(CC)c2ccccc12)c1ccccc1C` the inhibition was -3.2% (inactive). In the case of `COC(=O)c1cn(C)c2ccc(S(=O)(=O)N3CC(C)CC(C)C3)cc2c1=O` (stereo unspecified), the inhibition is reported as -1.1% (inactive). `COc1ccc(C2CC(c3cccs3)=NN2c2nc(C)c(C(C)=O)s2)cc1OC` (stereo unspecified) was tested, and the inhibition was 63.7% (active). For `CCCc1ccc(C(O)c2ncc(-c3cccc(OC)c3)[nH]2)cc1` (stereo unspecified), the inhibition was 0.3% (inactive). In the case of `COc1ccc(NC(=O)NN2CCN(C)CC2)c(OC)c1`, the inhibition is reported as -3.1% (inactive). With `Cc1ccc(NC(=O)COc2ccc(-n3ccnc3)cc2)cc1Cl` the inhibition was -0.5% (inactive). For `CCC(C)C(N=C1NS(=O)(=O)c2ccccc21)C(=O)N1CCC(C)CC1` (stereo unspecified), the inhibition was -2.7% (inactive). `Cc1nc(C(F)(F)F)ccc1C(=O)N1CCC1(C)C(=O)NS(=O)(=O)c1ccccc1` (stereo unspecified) was tested, and the inhibition was -0.7% (inactive). `COc1ccc(/C=C/C(=O)c2c(O)cc(OC)cc2OC)cc1` was tested, and the inhibition was -0.9% (inactive). With `O=C(c1c(Cl)nc2sccn12)N1CCCc2ccccc21` the inhibition was 0% (inactive). With `C#CCNC(=O)C[C@@H]1C[C@@]2(C(=O)OCC)CCCC=C2N(Cc2ccco2)C1=O` the inhibition was -1.2% (inactive). For `COc1cc(OC)c(-n2cc(-c3ccc(Cl)cc3)[nH]c2=O)cc1Cl`, the inhibition was 0.1% (inactive). In the case of `O=C(Nc1ccc(-n2ccnc2P(=O)(O)c2ccccc2)cc1)c1ccccc1Br`, the inhibition is reported as 1.4% (inactive). In the case of `O=C1/C(=C/c2ccc(F)cc2)SC(=S)N1NS(=O)(=O)c1ccccc1`, the inhibition is reported as 1.8% (inactive).
